In PubChem BioAssay AID1159580 (chemical genetic matrix, 2015):
The whole screen tested about 5,500 compounds, of which about 2,000 (36%) were called active. Inconclusive results (about 18%) are left out. Rule as the data show it: active = normalized growth mostly below about 0.91 (no sharp cut-off); inconclusive = no clear call, values can overlap the other calls; inactive = mostly above about 0.92. The list shows a part of the results.

Test: chemical genetic growth profiling, strain panel (AID 1159580);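 also: tested at 20 µM; growth read once vehicle control cultures reached saturation at 30 °C; 1 = growth at the plate median or of vehicle wells; lower values mean less growth of the strain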
Details: growth OD

Measured: normalized growth

COC(=O)CCCOc1ccc(Cl)cc1Cl
inactive: S. cerevisiae deletion strains, locus YJR043C, strain POL32, hits give low values 0.979 | S. cerevisiae deletion strains, locus YJR075W, strain HOC1, hits give low values 0.995 | S. cerevisiae deletion strains, locus YKL009W, strain mrt4, hits give low values 1.01 | S. cerevisiae deletion strains, locus YKL068W, hits give low values 0.98 | S. cerevisiae deletion strains, locus YKL085W, strain MDH1 (second series), hits give low values 0.982 | S. cerevisiae deletion strains, locus YKL085W, strain MDH1, hits give low values 0.982 | S. cerevisiae deletion strains, locus YKL160W, strain elf1, hits give low values 0.964 | S. cerevisiae deletion strains, locus YKL190W, strain CNB1, hits give low values 0.99 | S. cerevisiae deletion strains, locus YKR001C, strain vps1, hits give low values 0.987 | S. cerevisiae deletion strains, locus YKR026C, strain gcn3, hits give low values 0.946 | S. cerevisiae deletion strains, locus YKR091W, strain srl3, hits give low values 0.96 | S. cerevisiae deletion strains, locus YLL001W, strain dnm1, hits give low values 0.957 | S. cerevisiae deletion strains, locus YLL026W, hits give low values 0.957 | S. cerevisiae deletion strains, locus YLL041C, strain sdh2, hits give low values 0.957 | S. cerevisiae deletion strains, locus YLR027C, strain aat2, hits give low values 0.952 | S. cerevisiae deletion strains, locus YLR039C, strain RIC1, hits give low values 0.982 | S. cerevisiae deletion strains, locus YLR058C, strain SHM2, hits give low values 1 | S. cerevisiae deletion strains, locus YLR102C, strain apc9, hits give low values 0.997 | S. cerevisiae deletion strains, locus YLR221C, strain rsa3, hits give low values 0.967 | S. cerevisiae deletion strains, locus YLR258W, strain gsy2, hits give low values 0.951 | S. cerevisiae deletion strains, locus YLR262C, strain YPT6 (second series), hits give low values 0.92 | S. cerevisiae deletion strains, locus YLR262C, strain YPT6, hits give low values 0.925 | S. cerevisiae deletion strains, locus YLR268W, strain sec22, hits give low values 1.01 | S. cerevisiae deletion strains, locus YLR320W, strain mms22, hits give low values 0.924 | S. cerevisiae deletion strains, locus YLR330W, strain CHS5, hits give low values 0.991 | S. cerevisiae deletion strains, locus YLR342W, strain FKS1 (second series), hits give low values 1 | S. cerevisiae deletion strains, locus YLR342W, strain FKS1, hits give low values 0.948 | S. cerevisiae deletion strains, locus YLR357W, strain rsc2, hits give low values 0.97 | S. cerevisiae deletion strains, locus YLR370C, strain arc18, hits give low values 0.963 | S. cerevisiae deletion strains, locus YLR371W, strain rom2, hits give low values 0.999 | S. cerevisiae deletion strains, locus YLR384C, strain iki3, hits give low values 0.957 | S. cerevisiae deletion strains, locus YLR418C, strain cdc73, hits give low values 1.02 | S. cerevisiae deletion strains, locus YML016C, strain PPZ1, hits give low values 0.988 | S. cerevisiae deletion strains, locus YML032C, strain rad52, hits give low values 1.01 | S. cerevisiae deletion strains, locus YML120C, strain ndi1, hits give low values 0.967 | S. cerevisiae deletion strains, locus YML124C, strain tub3, hits give low values 0.995 | S. cerevisiae deletion strains, locus YMR058W, strain fet3, hits give low values 0.966 | S. cerevisiae deletion strains, locus YMR078C, strain ctf18, hits give low values 1 | S. cerevisiae deletion strains, locus YMR125W, strain sto1, hits give low values 0.954 | S. cerevisiae deletion strains, locus YMR129W, hits give low values 0.95 | S. cerevisiae deletion strains, locus YMR205C, strain PFK2, hits give low values 0.948 | S. cerevisiae deletion strains, locus YMR223W, strain ubp8, hits give low values 1.01 | S. cerevisiae deletion strains, locus YMR231W, strain pep5, hits give low values 0.949 | S. cerevisiae deletion strains, locus YMR263W, strain SAP30, hits give low values 0.999 | S. cerevisiae deletion strains, locus YMR307W, strain GAS1, hits give low values 0.98 | S. cerevisiae deletion strains, locus YNL067W, strain RPL9B, hits give low values 0.995 | S. cerevisiae deletion strains, locus YNL071W, strain lat1, hits give low values 0.967 | S. cerevisiae deletion strains, locus YNL128W, strain TEP1, hits give low values 1 | S. cerevisiae deletion strains, locus YNL153C, strain GIM3, hits give low values 0.999 | S. cerevisiae deletion strains, locus YNL209W, strain ssb2, hits give low values 0.962 | S. cerevisiae deletion strains, locus YNL233W, strain BNI4, hits give low values 1 | S. cerevisiae deletion strains, locus YNL248C, strain rpa49, hits give low values 0.964 | S. cerevisiae deletion strains, locus YNL250W, strain rad50, hits give low values 0.978 | S. cerevisiae deletion strains, locus YNL271C, strain bni1, hits give low values 0.976 | S. cerevisiae deletion strains, locus YNL298W, strain CLA4, hits give low values 0.985 | S. cerevisiae deletion strains, locus YNL307C, strain MCK1, hits give low values 0.968 | S. cerevisiae deletion strains, locus YNL322C, strain KRE1 (second series), hits give low values 0.957 | S. cerevisiae deletion strains, locus YNL322C, strain KRE1, hits give low values 0.994 | S. cerevisiae deletion strains, locus YNR049C, strain mso1, hits give low values 0.95 | S. cerevisiae deletion strains, locus YNR052C, strain pop2, hits give low values 1.01 | S. cerevisiae deletion strains, locus YOL006C, strain TOP1, hits give low values 0.971 | S. cerevisiae deletion strains, locus YOL012C, strain htz1 1.55 | S. cerevisiae deletion strains, locus YOL147C, strain pex11, hits give low values 0.99 | S. cerevisiae deletion strains, locus YOR001W, strain rrp6, hits give low values 0.983 | S. cerevisiae deletion strains, locus YOR061W, strain CKA2, hits give low values 0.989 | S. cerevisiae deletion strains, locus YOR069W, strain VPS5, hits give low values 1 | S. cerevisiae deletion strains, locus YOR070C, strain gyp1, hits give low values 0.956 | S. cerevisiae deletion strains, locus YOR080W, strain dia2, hits give low values 0.946 | S. cerevisiae deletion strains, locus YOR083W, strain WHI5, hits give low values 0.957 | S. cerevisiae deletion strains, locus YOR106W, strain vam3, hits give low values 0.991 | S. cerevisiae deletion strains, locus YOR136W, strain idh2, hits give low values 1 | S. cerevisiae deletion strains, locus YOR144C, strain elg1, hits give low values 0.998 | S. cerevisiae deletion strains, locus YOR184W, strain ser1, hits give low values 0.993 | S. cerevisiae deletion strains, locus YOR265W, strain rbl2, hits give low values 0.956 | S. cerevisiae deletion strains, locus YOR270C, strain vph1, hits give low values 0.963 | S. cerevisiae deletion strains, locus YOR290C, strain snf2, hits give low values 0.974 | S. cerevisiae deletion strains, locus YOR316C, strain cot1, hits give low values 1 | S. cerevisiae deletion strains, locus YPL051W, strain arl3, hits give low values 0.972 | S. cerevisiae deletion strains, locus YPL055C, strain LGE1, hits give low values 0.978 | S. cerevisiae deletion strains, locus YPL078C, strain atp4, hits give low values 0.948 | S. cerevisiae deletion strains, locus YPL106C, strain sse1, hits give low values 0.964 | S. cerevisiae deletion strains, locus YPL240C, strain hsp82, hits give low values 0.948 | S. cerevisiae deletion strains, locus YPL241C, strain CIN2, hits give low values 0.993 | S. cerevisiae deletion strains, locus YPR119W, strain clb2, hits give low values 0.995 | S. cerevisiae deletion strains, locus YPR141C, strain kar3, hits give low values 0.981 | S. cerevisiae deletion strains, locus YPR163C, strain tif3, hits give low values 1 | S. cerevisiae deletion strains, locus YPR167C, strain met16, hits give low values 0.999 | S. cerevisiae deletion strains, strain wtn01, hits give low values 0.995 | S. cerevisiae strains, strain wild type, hits give low values 0.975
